Values joined by “and” are separate entries in the source; they are usually repeats but may differ in a detail not shown here. Equal entries are not always repeated. Where two headings read alike, the source gives them in different places.
Key:
DAPK1 = details: concentration: 1 μM, replicates: in singlicate, n = 1
DAPK2 = details: concentration: 1 μM, replicates: in singlicate; n = 1
DAPK3 = details: concentration: 1 μM, replicates: in singlicate, n = 1
DCAMKL1 = tested on: T1, DCAMKL1; details: concentration: 1 μM, replicates: in singlicate, n = 1
T1 construct: gene DCLK1

DCAMKL2 = tested on: T2, DCAMKL2; details: concentration: 1 μM, replicates: in singlicate, n = 1
T2 construct: gene DCLK2

DCAMKL3 = tested on: T3, DCAMKL3; details: concentration: 1 μM, replicates: in singlicate, n = 1
T3 construct: gene DCLK3

DDR1 = details: concentration: 1 μM, replicates: in singlicate, n = 1
DDR2 = details: concentration: 1 μM, replicates: in singlicate, n = 1
DLK = tested on: T4, DLK; details: concentration: 1 μM, replicates: in singlicate, n = 1
T4 construct: gene MAP3K12

DMPK2 = tested on: T5, DMPK2; details: concentration: 1 μM, replicates: in singlicate, n = 1
T5 construct: gene CDC42BPG

DMPK = details: concentration: 1 μM, replicates: in singlicate; n = 1
DRAK1 = tested on: T6, DRAK1; details: concentration: 1 μM, replicates: in singlicate, n = 1
T6 construct: gene STK17A

DRAK2 = tested on: T7, DRAK2; details: n = 1
T7 construct: gene STK17B

DYRK1A = details: concentration: 1 μM, replicates: in singlicate; n = 1
DYRK1B = details: n = 1
DYRK2 = details: concentration: 1 μM, replicates: in singlicate, n = 1
EGFR = details: concentration: 1 μM, replicates: in singlicate, n = 1
EIF2AK1 = details: concentration: 1 μM, replicates: in singlicate, n = 1
EPHA1 = details: concentration: 1 μM, replicates: in singlicate; n = 1
EPHA2 = details: concentration: 1 μM, replicates: in singlicate; n = 1
[1] = concentration: 1 μM, replicates: in singlicate
[2] = concentration: 1 μM, replicates: in singlicate, 1 µM
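Note: KINOMEscan kinase panel screen.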

Cn1ccc2ncnc(Oc3ccc(NC(=O)Nc4ccncc4)c(Cl)c3)c21
%Inh (DAPK1): 0% | %Inh (DAPK2): 0% | %Inh (DAPK3): 0% | %Inh (DCAMKL1): 13% | %Inh (DCAMKL2): 0% | %Inh (DCAMKL3): 0% | %Inh (DDR1): 35% | %Inh (DDR2): 34% | %Inh (DLK): 0% | %Inh (DMPK2): 0% | %Inh (DMPK): 0% | %Inh (DRAK1): 0% | %Inh (DRAK2; [1]): 0% | %Inh (DYRK1A): 0% | %Inh (DYRK1B; [1]): 21% | %Inh (DYRK2): 0% | %Inh (EGFR): 0% | %Inh (EIF2AK1): 0% | %Inh (EPHA1): 0% | %Inh (EPHA2): 0%

COc1ccc(CNC(=O)NC2CCN(c3ccnc(Nc4ccc(OC)cc4)n3)C2)cc1 (stereo not drawn) [GSK1379727]
%Inh (DAPK1): 0% | %Inh (DAPK2): 0% | %Inh (DAPK3): 20% | %Inh (DCAMKL1): 11% | %Inh (DCAMKL2): 0% | %Inh (DCAMKL3): 5% | %Inh (DDR1): 0% | %Inh (DDR2): 20% | %Inh (DLK): 50% | %Inh (DMPK2): 0% | %Inh (DMPK): 0% | %Inh (DRAK1): 0% | %Inh (DRAK2; [1]): 0% | %Inh (DYRK1A): 20% | %Inh (DYRK1B; [1]): 0% | %Inh (DYRK2): 0% | %Inh (EGFR): 18% | %Inh (EIF2AK1): 0% | %Inh (EPHA1): 0% | %Inh (EPHA2): 14%

Cn1cc(-c2ccc3c(c2)CCN3C(=O)Cc2ccccc2Cl)c2c(N)ncnc21 [GSK2608885]
%Inh (DAPK1): 0% | %Inh (DAPK2): 0% | %Inh (DAPK3): 5% | %Inh (DCAMKL1): 13% | %Inh (DCAMKL2): 1% | %Inh (DCAMKL3): 35% | %Inh (DDR1): 100% | %Inh (DDR2): 93.4% | %Inh (DLK): 6% | %Inh (DMPK2): 100% | %Inh (DMPK): 0% | %Inh (DRAK1): 0% | %Inh (DRAK2; [1]): 0% | %Inh (DYRK1A): 7% | %Inh (DYRK1B; [1]): 12% | %Inh (DYRK2): 29% | %Inh (EGFR): 100% | %Inh (EIF2AK1): 6% | %Inh (EPHA1): 88% | %Inh (EPHA2): 77%

c1ccc(-c2n[nH]cc2-c2ccnc3ccccc23)nc1 [GW271431]
%Inh (DAPK1): 0% | %Inh (DAPK2): 0% | %Inh (DAPK3): 26% | %Inh (DCAMKL1): 12% | %Inh (DCAMKL2): 11% | %Inh (DCAMKL3): 0% | %Inh (DDR1): 8% | %Inh (DDR2): 0% | %Inh (DLK): 3% | %Inh (DMPK2): 18% | %Inh (DMPK): 2% | %Inh (DRAK1): 19% | %Inh (DRAK2; [1]): 18% | %Inh (DYRK1A): 17% | %Inh (DYRK1B; [1]): 20% | %Inh (DYRK2): 0% | %Inh (EGFR): 35% | %Inh (EIF2AK1): 14% | %Inh (EPHA1): 16% | %Inh (EPHA2): 4%

NS(=O)(=O)c1cccc(-c2ccc3nccc(-c4cccc(S(N)(=O)=O)c4)c3c2)c1 [GW867253]
%Inh (DAPK1): 0% | %Inh (DAPK2): 0% | %Inh (DAPK3): 2% | %Inh (DCAMKL1): 9% | %Inh (DCAMKL2): 0% | %Inh (DCAMKL3): 0% | %Inh (DDR1): 0% | %Inh (DDR2): 23% | %Inh (DLK): 9% | %Inh (DMPK2): 0% | %Inh (DMPK): 2% | %Inh (DRAK1): 0% | %Inh (DRAK2; [1]): 0% | %Inh (DYRK1A): 0% | %Inh (DYRK1B; [1]): 0% | %Inh (DYRK2): 32% | %Inh (EGFR): 0% | %Inh (EIF2AK1): 0% | %Inh (EPHA1): 0% | %Inh (EPHA2): 0%

CC(C)Oc1ccc2c(-c3ccnc(Nc4ccc(N5CCN(C)CC5)cc4)n3)cnn2n1 [GW696155]
%Inh (DAPK1): 97.9% | %Inh (DAPK2): 90.3% | %Inh (DAPK3): 99.6% | %Inh (DCAMKL1): 93.5% | %Inh (DCAMKL2): 91% | %Inh (DCAMKL3): 99.2% | %Inh (DDR1): 45% | %Inh (DDR2): 74% | %Inh (DLK): 89% | %Inh (DMPK2): 13% | %Inh (DMPK): 74% | %Inh (DRAK1): 99.5% | %Inh (DRAK2; [1]): 94.5% | %Inh (DYRK1A): 61% | %Inh (DYRK1B; [1]): 61% | %Inh (DYRK2): 91.6% | %Inh (EGFR): 50% | %Inh (EIF2AK1): 0% | %Inh (EPHA1): 48% | %Inh (EPHA2): 0%

Cl.Oc1cccc(Nc2ccnc3cc(-c4ccncc4)ccc23)c1 [GW494601]
%Inh (DAPK1): 5% | %Inh (DAPK2): 3% | %Inh (DAPK3): 15% | %Inh (DCAMKL1): 4% | %Inh (DCAMKL2): 0% | %Inh (DCAMKL3): 8% | %Inh (DDR1): 68% | %Inh (DDR2): 82% | %Inh (DLK): 54% | %Inh (DMPK2): 0% | %Inh (DMPK): 0% | %Inh (DRAK1): 11% | %Inh (DRAK2; [1]): 0% | %Inh (DYRK1A): 25% | %Inh (DYRK1B; [1]): 7% | %Inh (DYRK2): 43% | %Inh (EGFR): 76% | %Inh (EIF2AK1): 0% | %Inh (EPHA1): 98.8% | %Inh (EPHA2): 84%

CCCCCc1nc2c(N)ncnc2n1CCCCC [SKF-97255]
%Inh (DAPK1): 0% | %Inh (DAPK2): 0% | %Inh (DAPK3): 0% | %Inh (DCAMKL1): 23% | %Inh (DCAMKL2): 0% | %Inh (DCAMKL3): 5% | %Inh (DDR1): 0% | %Inh (DDR2): 21% | %Inh (DLK): 0% | %Inh (DMPK2): 0% | %Inh (DMPK): 0% | %Inh (DRAK1): 0% | %Inh (DRAK2; [1]): 11% | %Inh (DYRK1A): 0% | %Inh (DYRK1B; [1]): 0% | %Inh (DYRK2): 27% | %Inh (EGFR): 0% | %Inh (EIF2AK1): 0% | %Inh (EPHA1): 0% | %Inh (EPHA2): 0%

Cl.Cl.Cl.Fc1ccc(-c2ncn(C3CCNCC3)c2-c2ccnc(Nc3ccccc3)n2)cc1 [SB-238039]
%Inh (DAPK1; 1 µM): 0% and 24% | %Inh (DAPK3; 1 µM): 18% and 0% | %Inh (DCAMKL1; 1 µM): 18% and 12% | %Inh (DCAMKL2; 1 µM): 22% and 33% | %Inh (DCAMKL3; 1 µM): 8% and 75% | %Inh (DDR1; 1 µM): 87% and 84% | %Inh (DDR2; 1 µM): 87% and 63% | %Inh (DLK; 1 µM): 29% and 7% | %Inh (DMPK2; 1 µM): 99.9% and 99.8% | %Inh (DRAK1; 1 µM): 9% and 3% | %Inh (DRAK2; [2]): 18% and 6% | %Inh (DYRK1B; [2]): 6% and 7% | %Inh (DYRK2; 1 µM): 11% and 0% | %Inh (EGFR; 1 µM): 90.1% and 72% | %Inh (EIF2AK1; 1 µM): 0% and 1%

CSc1ccc(-c2cc3ncnc(SCC(=O)O)c3s2)cc1
%Inh (DRAK2; 1 µM): 97.7%

O=c1cc(N2CCOCC2)nc2n(Cc3cccc(Cl)c3Cl)c(C3CC3)nn12 [GSK2358994]
%Inh (DYRK1B; 1 µM): 0%

Reference: PMC5540273 (PLoS ONE, 2017)
